PubChem BioAssay (Tox21)
Results filed as inconclusive are left out. Entries that show only a call come without a potency. Active and inactive are the calls of the source. Unless noted, the call rests on the fitted dose curve; in most records, active means well fitted curve in the direction sought with a large enough effect in the repeat runs; inconclusive means weak or mixed curves; inactive means no such curve, though single readings can be large; an effect the other way counts as inactive or inconclusive.

Columns and labels:
[1] = qHTS assay to identify small molecule antagonists of the retinoid acid receptor (RAR) signaling pathway - cell viability counter screen (AID 1159551); further: nearly all actives have a fitted effect of over 35% in size; further: potency means the concentration at half of the fitted maximal effect
Procedure, shortened: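 In this counter screen, the RARE-luciferase line C3RL4 was exposed for 6 h at 37 C and 5% CO2 to compounds with retinol at 1 uM final. Cellular ATP, read by luminescence, served as the viability measure.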

[2] = qHTS assay to identify small molecule antagonists of the retinoic acid receptor (RAR) signaling pathway (AID 1159552; further: nearly all actives have a fitted effect of over 50% in size)
Procedure, shortened: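 Cells of the C3RL4 line were seeded, incubated overnight, then dosed with compounds in DMSO followed immediately by retinol (1 uM final). Six hours later luciferase detection reagent went in; signal was measured after 30 min at RT.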

[3] = qHTS assay to identify small molecule agonists of the retinoic acid receptor (RAR) signaling pathway (AID 1159553); further: potency means the concentration at half of the fitted maximal effect
Procedure, shortened: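 In this cell-based screen, 1,000 C3RL4 cells per well were cultured overnight, dosed with test chemicals in DMSO for 6 hr, and assessed for RARE luciferase luminescence.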

[4] = qHTS assay to identify small molecule antagonists of the estrogen related receptor (ERR) signaling pathway from Tox21 library - cell viability counter screen (AID 1224834); further: nearly all actives have a fitted effect of over 30% in size; further: potency means the concentration at half of the fitted maximal effect
Procedure, shortened: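 Counter screen run in ERR cells (2,000 cells/well): cells pre-incubated 6 h, then treated with compounds for 17.5 h at 37 C. Fluorescence was read 30 min after CellTiter-Fluor addition.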

[5] = target: Luciferin 4-monooxygenase (Photinus pyralis) (UniProt P08659); test: qHTS assay to identify small molecule inhibitors of firefly luciferase (AID 1224835); further: nearly all actives have a fitted effect of over 25% in size; further: potency means the concentration at half of the fitted maximal effect
Procedure, shortened: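 Biochemical qHTS: compounds run as interplate titrations against purified firefly enzyme, with D-luciferin and ATP each at its KM concentration. Light output recorded by CCD imaging.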

[6] = qHTS assay to identify small molecule agonists of the constitutive androstane receptor (CAR) signaling pathway - cell viability counter screen (AID 1224836); further: nearly all actives have a fitted effect of over 45% in size; further: potency means the concentration at half of the fitted maximal effect
Procedure, shortened: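 HepG2-CYP2B6-hCAR, 2500 cells/well, 4 h pre-incubation; cpd 15 conc + PK11195 0.75 uM final; 23 h, 37 C/5% CO2; CellTiter-Fluor, fluorescence.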

[7] = qHTS assay to identify small molecule antagonists of the constitutive androstane receptor (CAR) signaling pathway - cell viability counter screen (AID 1224837); further: nearly all actives have a fitted effect of over 45% in size; further: potency means the concentration at half of the fitted maximal effect
Procedure, shortened: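 CITCO at 50 nM final was added alongside compounds (15 concentrations) to double-stable hCAR/CYP2B6-2.2kb HepG2 cells. Following 23 hr at 37 C, cell viability was quantified by CellTiter-Fluor fluorescence intensity.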

[8] = target: Nuclear receptor subfamily 1 group I member 3 (Homo sapiens) (UniProt Q14994); test: qHTS assay to identify small molecule antagonists of the constitutive androstane receptor (CAR) signaling pathway (AID 1224838); further: nearly all actives have a fitted effect of over 40% in size; further: potency means the concentration at half of the fitted maximal effect
Procedure, shortened: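 Inhibition of CITCO-driven (50 nM final) CYP2B6 reporter expression is measured in HepG2 cells stably carrying hCAR. Fifteen compound concentrations are applied for 24 h at 37 C, followed by luciferase luminescence.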

[9] = target: Nuclear receptor subfamily 1 group I member 3 (Homo sapiens) (UniProt Q14994); test: qHTS assay to identify small molecule agonists of the constitutive androstane receptor (CAR) signaling pathway (AID 1224839); further: nearly all actives have a fitted effect of over 15% in size; further: potency means the concentration at half of the fitted maximal effect
Procedure, shortened: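 HepG2-CYP2B6-hCAR cells, 2500/well, 4 h pre-incubation; compounds 15 conc.; PK11195 0.75 uM final; 24 h, 37 C/5% CO2; ONE-Glo luciferase read.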

[10] = qHTS assay to identify small molecule antagonists of the estrogen related receptor signaling pathway with the pleiotropic PPARgamma coactivator (PGC) from Tox21 10K library - cell viability counter screen (AID 1224840; active means well fitted cell-killing curve with a large enough effect in the repeat runs, not every such curve was filed as active; further: nearly all actives have a fitted effect of over 40% in size; further: potency means the concentration at half of the fitted maximal effect)
Procedure, shortened: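 Readout: fluorescence intensity from CellTiter-Fluor after 30 min at 37 C/5% CO2. Preceded by 17.5 h treatment of PGC/ERR cells with DMSO-dissolved compounds, added 6 h post-seeding.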

[11] = qHTS assay to identify small molecule antagonists of the estrogen related receptor signaling pathway with the pleiotropic PPARgamma coactivator (PGC) from Tox21 10K library (AID 1224841; call rule not given here; further: actives are mostly falling curves and most rising ones were filed inactive; nearly all actives have a fitted effect of over 50% in size; further: potency means the concentration at half of the fitted maximal effect)
Procedure, shortened: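 One-Glo luminescence, measured after half an hour at room temperature, quantified reporter output of PGC/ERR cells. These had been plated at 2,000 per well, incubated 6 h, dosed with compounds in DMSO, then kept 18 h at 37 C.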

[12] = qHTS assay to identify small molecule agonists of the estrogen related receptor signaling pathway with the pleiotropic PPARgamma coactivator (PGC) from Tox21 10K library (AID 1224842); further: nearly all actives have a fitted effect of over 15% in size
Procedure, shortened: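 PGC/ERR reporter cell line, 2,000 cells per well, incubated 6 h at 37 C before 23 nL compound in DMSO was added. After 18 h at 37 C, One-Glo luminescence read following 30 min at room temperature.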

[13] = qHTS assay to identify small molecule antagonists of the estrogen related receptor (ERR) signaling pathway - cell viability counter screen (AID 1224818); further: series mostly up to about 46 µM
Procedure, shortened: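 Viability of ERR cells, CellTiter-Fluor fluorescence; 17.5 h compound exposure at 37 C, DMSO vehicle; 30 min reagent incubation at 37 C/5% CO2.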

[14] = qHTS assay to identify small molecule antagonists of the estrogen related receptor (ERR) signaling pathway (AID 1224819; further: nearly all actives have a fitted effect of over 50% in size; further: potency means the concentration at half of the fitted maximal effect)
Procedure, shortened: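 Seed ERR cells 2,000/well; rest 6 h at 37 C/5% CO2; pin compounds in DMSO; incubate 18 h at 37 C; add One-Glo; wait 30 min at room temperature; measure luminescence.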

[15] = qHTS assay to identify small molecule agonists of the estrogen related receptor (ERR) signaling pathway (AID 1224820)
Procedure, shortened: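 Following a 6 h settling period, 2,000 ERR cells per well receive DMSO-dissolved compounds by pin tool and incubate 18 h at 37 C; agonist activity is scored from One-Glo luminescence read 30 min post-addition.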

[16] = test system: estrogen-related receptor alpha (ERRalpha) with PGC-1alpha coactivator, human; test: qHTS assay to identify small molecule antagonists of the estrogen related receptor signaling pathway with the pleiotropic PPARgamma coactivator (PGC) (AID 1224821; calls by dose curve;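 further: series mostly up to about 46 µM; lower luminescence signal means antagonism of PGC/ERR signalling; nearly all actives have a fitted effect of over 50% in size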)
Procedure, shortened: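 Screening used NTP's PGC/ERR cells, dosed via pin tool with compound in DMSO alongside positive and negative controls. After 18 h at 37 C, One-Glo reagent sat 30 min at room temperature before luminescence detection.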

[17] = qHTS assay to identify small molecule antagonists of the estrogen related receptor signaling pathway with the pleiotropic PPARgamma coactivator (PGC) cell viability counter screen (AID 1224822; further: series mostly up to about 46 µM)
Procedure, shortened: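 17.5 h compound treatment of PGC/ERR cells at 37 C; readout CellTiter-Fluor fluorescence; run alongside the PGC/ERR antagonist screen to flag cytotoxic compounds.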

[18] = qHTS assay to identify small molecule agonists of the estrogen related receptor signaling pathway with the pleiotropic PPARgamma coactivator (PGC) (AID 1224823)
Procedure, shortened: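 In this quantitative high-throughput screen, an 18 h, 37 C treatment of PGC/ERR cells with compounds in DMSO preceded a One-Glo luminescence read taken after 30 min at room temperature.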

[19] = qHTS assay to identify small molecule agonists of the RXR signaling pathway - cell viability counter screen (AID 1159529)
Procedure, shortened: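 HEK 293T RXRa-bla cells, 2% CS-FBS; 5 h settle; cpd 16 h 37 C, 5% CO2; CellTiter-Glo 30 min RT, luminescence. Tetraoctyl ammonium bromide as positive control.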

Chain of Luciferin 4-monooxygenase (Photinus pyralis) (P08659 whole entry, looked up): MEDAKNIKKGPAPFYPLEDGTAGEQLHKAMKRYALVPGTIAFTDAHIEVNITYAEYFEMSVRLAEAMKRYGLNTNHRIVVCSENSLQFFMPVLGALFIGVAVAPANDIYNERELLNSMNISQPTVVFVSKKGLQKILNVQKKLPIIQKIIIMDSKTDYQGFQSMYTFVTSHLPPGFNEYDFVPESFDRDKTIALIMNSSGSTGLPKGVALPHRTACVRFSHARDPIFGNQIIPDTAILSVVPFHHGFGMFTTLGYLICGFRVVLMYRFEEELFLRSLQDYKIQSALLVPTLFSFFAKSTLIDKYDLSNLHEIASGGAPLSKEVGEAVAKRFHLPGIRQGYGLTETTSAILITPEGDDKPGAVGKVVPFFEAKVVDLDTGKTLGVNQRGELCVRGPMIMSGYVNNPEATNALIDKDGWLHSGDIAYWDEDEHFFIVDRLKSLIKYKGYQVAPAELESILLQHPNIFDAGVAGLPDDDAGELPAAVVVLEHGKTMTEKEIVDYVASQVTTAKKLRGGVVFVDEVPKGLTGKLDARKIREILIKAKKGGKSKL
Chain of Nuclear receptor subfamily 1 group I member 3 (Homo sapiens) (Q14994 whole entry, looked up): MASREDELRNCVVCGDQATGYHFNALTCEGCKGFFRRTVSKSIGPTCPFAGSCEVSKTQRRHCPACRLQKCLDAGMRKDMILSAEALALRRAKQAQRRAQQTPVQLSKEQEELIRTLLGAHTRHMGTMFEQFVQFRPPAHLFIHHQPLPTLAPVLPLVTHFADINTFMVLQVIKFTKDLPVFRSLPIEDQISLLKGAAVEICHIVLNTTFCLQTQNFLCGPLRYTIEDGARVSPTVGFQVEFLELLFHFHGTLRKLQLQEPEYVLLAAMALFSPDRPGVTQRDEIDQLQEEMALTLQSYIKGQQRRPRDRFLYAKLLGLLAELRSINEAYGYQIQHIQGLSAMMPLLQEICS

SMILES: Cc1cc2nc3ccc(=[N+](C)C)cc-3sc2cc1N
- Potency [1]: 26.6 µM (active)
- Potency [2]: inactive
- Potency [3]: 1.88 µM (active)
- Potency [4]: 2.66 µM (active)
- Potency [5]: 9.77 µM (active)
- Potency [6]: 21.1 µM (active)
- Potency [7]: 10.6 µM (active)
- Potency [8]: inactive
- Potency [9]: 8.41 µM (active)
- Potency [10]: 13.3 µM (active)
- Potency [11]: 2.66 µM (active)
- Potency [12]: inactive

SMILES: CC1CC(=O)NN=C1c1ccc(NCC(C)(C)NCC(O)COc2cc(Cl)ccc2C#N)cc1 (stereo unspecified)
- Potency [1]: inactive
- Potency [2]: inactive
- Potency [4]: inactive
- Potency [7]: inactive
- Potency [8]: inactive
- Potency [9]: inactive
- Potency [10]: inactive
- Potency [11]: inactive
- Potency [12]: inactive

SMILES: Cc1cnc(C)c(C)n1
- Potency [1]: inactive
- Potency [2]: inactive
- Potency [4]: inactive
- Potency [5]: inactive
- Potency [6]: inactive
- Potency [7]: inactive
- Potency [8]: inactive
- Potency [9]: inactive
- Potency [10]: inactive

SMILES: Fc1ccccc1[C@@H](F)COC1CCC(Nc2ncnc3[nH]ncc23)CC1 (stereo partly specified)
- Potency [2]: inactive
- Potency [3]: inactive
- Potency [4]: 30.6 µM (active)
- Potency [8]: inactive
- Potency [9]: inactive

SMILES: CCCc1c(OCCCOc2ccc(OCC(=O)O)cc2)ccc(C(C)=O)c1O
- outcome [13]: inactive
- Potency [14]: inactive
- outcome [15]: inactive
- Potency [16]: inactive
- outcome [17]: inactive
- Potency [18]: inactive
- Potency [4]: inactive
- Potency [6]: inactive
- Potency [7]: inactive
- Potency [10]: inactive
- Potency [11]: inactive
- Potency [12]: inactive

SMILES: COc1cc2ncnc(Nc3ccc(F)c(Cl)c3)c2cc1OCCCN1CCOCC1
- Potency [4]: 21.1 µM (active)
- Potency [5]: inactive
- Potency [8]: inactive
- Potency [9]: inactive
- Potency [12]: inactive

SMILES: CCNC(=O)N1CCN(CCCC(c2ccc(F)cc2)c2ccc(F)cc2)CC1
- Potency [1]: inactive
- Potency [14]: 8.1 µM (active)
- outcome [15]: inactive
- Potency [18]: inactive
- Potency [4]: 18.8 µM (active)
- Potency [5]: inactive
- Potency [7]: 21.1 µM (active)
- Potency [8]: inactive
- Potency [12]: inactive

SMILES: C1COCO1
- Potency [19]: inactive
- Potency [4]: inactive
- Potency [5]: inactive
- Potency [6]: inactive
- Potency [7]: inactive
- Potency [8]: inactive
- Potency [9]: inactive
- Potency [10]: inactive
- Potency [11]: inactive
- Potency [12]: inactive

SMILES: CCCCC1C(=O)N(c2ccccc2)N(c2ccc(O)cc2)C1=O (stereo unspecified)
- Potency [2]: inactive
- Potency [4]: 18.8 µM (active)
- Potency [5]: inactive
- Potency [8]: 29.8 µM (active)
- Potency [9]: inactive
